Screens as filed in PubChem.
This excerpt belongs to a sample that is enriched for hits.
DRV1 agonist: activates human resolvin D1 receptor GPR32; activation, % at 76.9 µM; O75388; CHO-K1 GPR32 beta-arrestin PathHunter luminescence, 90 min; zero percent set by DMSO-only wells; hit rate 2.5% among 48,000;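 active means activation of at least 60% and not above a set upper limit, about 1 call in 100 departs from these limits; inconclusive means activation of 40% to 60%, or above that upper limit; inactive means activation under 40%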
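Step 1: seed CHO-K1 GPR32 beta-arrestin cells, 2,500/well, overnight at 37 °C. Step 2: add compounds, 90 min at 37 °C. Step 3: detection reagent, 1 h ambient, then luminescence.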
AID inhibitor: blocks human AID cytidine deaminase activity; Q9GZX7; AID deamination FRET fluorescence, UDG-coupled, 4 h; Potency, µM (series often up to 115 µM), most hits filed as inhibitors; hit rate 0.32% among 91,000; AID 1347428; further: nearly all actives have a fitted effect of over 25% in size
Target sequence (Q9GZX7 whole entry, looked up): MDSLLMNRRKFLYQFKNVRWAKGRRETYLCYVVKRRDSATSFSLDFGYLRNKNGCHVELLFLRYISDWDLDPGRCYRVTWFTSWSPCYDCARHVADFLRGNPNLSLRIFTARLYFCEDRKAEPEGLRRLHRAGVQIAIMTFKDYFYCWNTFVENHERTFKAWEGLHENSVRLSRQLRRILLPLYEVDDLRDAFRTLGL
UDG counter: UDG inhibition counter-screen; FRET deamination/UDG coupled assay, UDG read, 4 h; Potency, µM (doses to about 115 µM), actives largely listed as inhibitors; hit rate 0.14% among 91,000; further: nearly all actives have a fitted effect of over 65% in size
Each line names hits and unclear results; the compound was inactive in the other large screens. Unless noted, the call rests on the fitted dose curve; in most records, active means well fitted curve in the direction sought with a large enough effect; inconclusive means small, poorly fitted or top-dose-only effect, or another doubt; inactive means no such curve, though single readings can be large; an effect the other way counts as inactive or inconclusive.

COc1ccccc1C(=O)Oc1c(Sc2ccccc2)c(C)nn1-c1ccccc1	DRV1 agonist inconclusive, AID inhibitor 44.7µM, UDG counter inconclusive
CC(=O)c1ccc(N2CCN(C(=O)CCCCn3c(=O)[nH]c4ccsc4c3=O)CC2)cc1	none
O=C1CCC(C(=O)Nc2ccc(Cl)c(Cl)c2)N1 (configuration not stated)	none (no result: DRV1 agonist)
CC1CCN(S(=O)(=O)c2nnc(NC(=O)c3cccc(Br)c3)s2)CC1	DRV1 agonist 73
Cc1cc(C(=O)Nc2ccc(C)c(I)c2)c(C)o1	none (no result: DRV1 agonist)
Cc1ccc(-n2ncc3c(NCC(C)C)ncnc32)c(C)c1	DRV1 agonist 62
CCCCN(C)CC(O)Cn1cc(/C=C/C(=O)c2ccc(Br)cc2)c2ccccc21 (configuration not stated)	DRV1 agonist 74.2, AID inhibitor inconclusive
Cc1ccc(OCc2ccc(C(N)=O)cc2)cc1	none (no result: DRV1 agonist)
Cc1cccc(NC(=O)Cc2csc(COc3cccc(C)c3)n2)c1	AID inhibitor inconclusive
COc1ccc(-c2n[nH]c3c2C(c2ccc(Cl)cc2Cl)NC3=O)cc1 (configuration not stated)	DRV1 agonist 87.0
CCCN(CCC)CC(O)Cn1cc(/C=C/C(=O)c2ccc(Br)cc2)c2ccccc21 (configuration not stated)	none
CC(C)CC(=O)OCc1cc(=O)n2nc(C3CCCCC3)sc2n1	DRV1 agonist 70.8
O=C(COc1ccc(Cl)cc1)NCCc1csc(-c2ccc(C(F)(F)F)cc2)n1	none
COC(=O)c1ccc2c(c1)N(CC(=O)Nc1ccc(OC)c(Cl)c1)C(=O)c1ccccc1S2	none
CCOC(=O)COc1ccc2c(C)c(CC(=O)OC)c(=O)oc2c1	none (no result: DRV1 agonist)
O=C1c2ccccc2C(=O)c2c(NCCc3ccc(O)cc3)ccc(NCCc3ccc(O)cc3)c21	AID inhibitor inconclusive
O=C(CC12CC3CC(CC(Br)(C3)C1)C2)NCCc1ccccc1	none (no result: DRV1 agonist)
ClC(Cl)(Cl)C1c2ccccc2Nc2ccccc21	none (no result: DRV1 agonist)
Cc1cccc(C(=O)NC2CC2)c1C	none (no result: DRV1 agonist)
CCOc1ccc(CNC(=O)C2CCN(S(=O)(=O)N(CC(C)C)CC(C)C)CC2)cc1OC	none (no result: DRV1 agonist)
Cc1ccc(-c2nc(C)c(CCNS(=O)(=O)c3ccc(F)c(C(F)(F)F)c3)s2)cc1	DRV1 agonist 63.3
COCc1ccccc1NS(=O)(=O)c1cc(C(=O)O)cc2c1CCC2	none (no result: DRV1 agonist)
COCCNc1nc(NCc2ccccc2OC)c2cnn(C)c2n1	none
CCNC(=O)COC(=O)c1ccc2c(=O)n3c(nc2c1)CCCCCC3	none (no result: DRV1 agonist)
Clc1ccccc1-c1nc(N2CCCCC2)c2ccccc2n1	none (no result: DRV1 agonist)
COCCNC(=O)c1ccc2c(c1)N(Cc1ccc(C(F)(F)F)cc1)C(=O)c1ccccc1S2	AID inhibitor inconclusive
O=C(/C(=C\c1ccc(-c2ccccc2Cl)o1)c1nc2ccccc2o1)c1ccccc1	none (no result: DRV1 agonist)
O=C(Cn1c(=O)oc2cc(S(=O)(=O)NCc3ccccc3)ccc21)Nc1ccc(F)c(Cl)c1	none
CC(=O)c1cccc(NC(=O)CN2C(=O)c3cccnc3Sc3ccccc32)c1	none
COc1cc(C(=O)Oc2c(Sc3ccc(C)cc3)c(C)nn2-c2ccccc2)cc(OC)c1OC	AID inhibitor inconclusive, UDG counter inconclusive
Cn1ncc2c(NCc3ccccc3Cl)nc(NCCO)nc21	none
O=S(=O)(Nc1cccc(Cl)c1)c1ccc2[nH]c3c(c2c1)CCCCCC3	DRV1 agonist 62
Cc1nc(-c2ccc(NC(=O)c3ccc(Br)o3)c(C)c2)no1	none (no result: DRV1 agonist)
COc1cccc(CCc2ccccc2OCC(CN(C)C)OC(=O)CCC(=O)O)c1 (configuration not stated)	DRV1 agonist 94.8 (no result: AID inhibitor, UDG counter)
CCOC(=O)c1cccc(NS(=O)(=O)c2ccc3[nH]c4c(c3c2)CCCC4)c1	DRV1 agonist 82
O=C1c2c(O)ccc(O)c2C(=O)c2c(NCCNCCO)ccc(NCCNCCO)c21	AID inhibitor 10µM, UDG counter 40µM
Cc1ccc(OCC(=O)Nc2ccc(Cl)c(-c3nc4ncccc4o3)c2)cc1C	none
COc1cccc(-c2nc(N3CCCCCC3)c3ccccc3n2)c1O	AID inhibitor inconclusive, UDG counter 89µM (no result: DRV1 agonist)
Cc1cc(C)c2c(N)c(C(=O)Nc3ccccc3C(F)(F)F)sc2n1	DRV1 agonist 89.4
O=C(COc1ccc(Cl)cc1)NCCc1csc(-c2ccc(F)cc2)n1	DRV1 agonist 109.4
Cc1ccc2nc(-c3ccc(C)c(C)c3)cc(C(=O)O)c2c1	none (no result: DRV1 agonist)
O=C1CCc2ccc(OCCCCN3CCN(c4cccc(Cl)c4Cl)CC3)cc2N1	DRV1 agonist 89.7 (no result: AID inhibitor, UDG counter)
Cc1[nH]nc(-c2ccc(S(=O)(=O)N3CCN(c4ccccc4)CC3)s2)c1C	none (no result: DRV1 agonist)
Cc1cc2nn(-c3ccc(F)cc3)nc2cc1NC(=O)c1ccc(OC(C)C)cc1	none
